FMDV FLuc – shows antiviral activity against foot and mouth disease virus. FMDV antiviral cell assay, firefly luciferase signal. Potency, µM (top dose mostly 57.5 µM), usual class: inhibitors. 0.23% of 120,000 active. AID 1745856; note: nearly all actives have a fitted effect of over 60% in size
FMDV Renilla – shows antiviral activity in FMDV Renilla assay | AID 1745857 | FMDV replicon cells, Renilla luciferase signal | Potency, µM (series often up to 57.5 µM), most hits filed as inhibitors | 0.32% of 120,000 active; note: nearly all actives have a fitted effect of over 55% in size
Numbers stand for hits; [ ] = dose if it differs, or a comment. Shown are actives, neighbours in structure and some others; about 0.51% of the full set was active somewhere. Calls come from the whole dose curve.

For CCOC(=O)c1ccc(Oc2nc(C)nc3c2oc2ccccc23)cc1 the results were FMDV FLuc inactive and FMDV Renilla inactive.
O=C(O)C(=Cc1cccs1)C(=O)O was read as FMDV FLuc inactive and FMDV Renilla inactive.
For CC(=O)c1ccc(Oc2nc(C)nc3c2oc2ccccc23)cc1 the results were FMDV FLuc inconclusive and FMDV Renilla 2.8µM.
`COc1ccc(C(=O)N2CCC(c3nc4ccccc4s3)CC2)cc1Cl` gave FMDV FLuc 28µM and FMDV Renilla inconclusive.
`CC(=O)c1ccc(NC(=O)c2cnn(-c3cccc(C)c3)c2-n2cccc2)cc1` gave FMDV FLuc inactive and FMDV Renilla inactive.
`CCc1c(C)sc(NC(=O)C(F)(F)C(F)(F)C(F)(F)F)c1C#N` gave FMDV FLuc inconclusive and FMDV Renilla 10µM.
For Cc1ccc(Nc2nc(CN3CCN(S(=O)(=O)c4cc(C)ccc4C)CC3)cs2)cc1 the results were FMDV FLuc inconclusive and FMDV Renilla 8.9µM.
`Oc1c(Cl)cc(Cl)cc1Br` gave FMDV FLuc inactive and FMDV Renilla inactive.
Cc1c(Oc2ccc(C#N)c(C#N)c2)cccc1Oc1ccc(C#N)c(C#N)c1 was read as FMDV FLuc 2.2µM and FMDV Renilla 2.5µM.
CNC(=O)CNC(=O)c1ccc(Br)cc1 was read as FMDV FLuc inactive and FMDV Renilla inactive.
Cc1ccc(-c2ccc(OC(=O)c3ccc(C)c(Br)c3)cc2)cc1 was read as FMDV FLuc inactive and FMDV Renilla inactive.
N#CC(/C(=N/S(=O)(=O)c1ccccc1)c1ccccc1)c1nc2ccccc2s1 (stereo unspecified) was read as FMDV FLuc 28µM and FMDV Renilla inactive.
For COc1ccc(-c2nc(SCc3cc(=O)c4cccc(Cl)c4[nH]3)n[nH]2)cc1 the results were FMDV FLuc inconclusive and FMDV Renilla 11.2µM.
`COc1ccccc1C(=O)Nc1nc(-c2ccc(Br)cc2)ns1` gave FMDV FLuc inactive and FMDV Renilla inactive.
Cc1nc(N2CCC(C(=O)Nc3cccc(Cl)c3C)CC2)c2c(C)c(C)oc2n1 was read as FMDV FLuc inactive and FMDV Renilla inactive.
Screening NCC(c1ccco1)N1CCCC1 (stereo unspecified) returned FMDV FLuc inactive and FMDV Renilla inactive.
`COc1ccccc1CC(=O)N1CCN(c2nc(-c3ccc(Cl)cc3)no2)CC1` gave FMDV FLuc inconclusive and FMDV Renilla 7.1µM.
`CCc1cc2c(=O)c(Oc3ccc(I)cc3)c(C(F)(F)F)oc2cc1OC(=O)c1ccc(Br)cc1` gave FMDV FLuc inactive and FMDV Renilla inactive.
`CCc1ccccc1NC(=O)CCl` gave FMDV FLuc inactive and FMDV Renilla inactive[1.06 µM].
Screening CN(CC(=O)NC(=O)NC1CCCCC1)C(c1ccccc1)c1ccccc1 returned FMDV FLuc inactive and FMDV Renilla inconclusive.
Screening CCCC(=O)Nc1ccc(-c2csc(N)n2)cc1 returned FMDV FLuc inactive and FMDV Renilla inactive.
`COc1ccccc1CNc1nc(-c2ccc(C)cc2)cs1` gave FMDV FLuc inactive and FMDV Renilla inactive.
For CN1CCN(c2ccc(NC(=O)c3cnc4ccccc4n3)cc2)CC1 the results were FMDV FLuc inactive and FMDV Renilla inactive.
`CSCc1ccc(C(=O)Nc2ccc3c(c2)NC(=O)CS3)cc1` gave FMDV FLuc inactive and FMDV Renilla inactive.
`COc1ccc(NC(=O)c2ccc3c(c2)NC(=O)CS3)cn1` gave FMDV FLuc inactive and FMDV Renilla inactive.
CCc1ccccc1Nc1nn2c(=O)c3ccc(C(=O)NCCc4ccccc4)cc3nc2s1 was read as FMDV FLuc inactive and FMDV Renilla inactive.
For COc1ccc(NC(=O)COc2ccccc2C)c2cccnc12 the results were FMDV FLuc inconclusive and FMDV Renilla 14µM.
Cc1oc2cc(OCC(=O)O)ccc2c(=O)c1-c1ccc(Cl)cc1 was read as FMDV FLuc inactive and FMDV Renilla inactive.
Screening COc1ccc(CNC(=O)Cn2c(=O)oc3cc(S(=O)(=O)N4CCCC4)ccc32)cc1 returned FMDV FLuc inactive and FMDV Renilla inactive.
For COc1cc(/C=C/C(=O)c2ccccc2C)cc(OC)c1OC(F)F the results were FMDV FLuc inconclusive and FMDV Renilla 28µM.
Cc1nc2cc(-c3ccccc3)nn2c(C)c1CCC(=O)Nc1ccc(F)cc1 was read as FMDV FLuc 3.2µM and FMDV Renilla inactive.
Cc1nc(C)c(-c2ccc(SCC(=O)Nc3ccc(C)c(F)c3)nn2)s1 was read as FMDV FLuc inactive and FMDV Renilla inactive.
`COc1ccc(NC(=O)COc2c(C)cccc2C)c2cccnc12` gave FMDV FLuc inactive and FMDV Renilla inactive.
Screening Cc1cc(C)cc(Oc2ccc(C#N)c(C#N)c2)c1 returned FMDV FLuc inactive and FMDV Renilla inactive.
COCCOC(=O)/C(C#N)=C\c1cc(Cl)c(O)c(OC)c1 was read as FMDV FLuc inactive and FMDV Renilla inactive[1.06 µM].
`COc1ccc(C)cc1NS(=O)(=O)c1ccc(-c2cnc(C3CC3)o2)cc1` gave FMDV FLuc 14µM and FMDV Renilla 16µM.
For Cc1cc(C)cc(NC(=O)Cn2c(=O)oc3cc(S(=O)(=O)N4CCCC4)ccc32)c1 the results were FMDV FLuc inactive and FMDV Renilla inactive.
COc1cccc(C(=O)N2CCC(c3nc4ccccc4s3)CC2)c1 was read as FMDV FLuc inactive and FMDV Renilla inactive.
Screening CN(Cc1ccc2ccccc2c1)C(=O)CN(C)c1ncnc2nc[nH]c12 returned FMDV FLuc 31.6µM and FMDV Renilla inconclusive.
Cc1c(C)c(C)c(S(=O)(=O)Nc2ccc(F)c(C(=O)O)c2)c(C)c1C was read as FMDV FLuc inactive and FMDV Renilla inactive.
Cn1cc(/C=C2/CC(=O)N(c3ccccc3)C2=O)c2ccccc21 was read as FMDV FLuc inactive and FMDV Renilla inactive.
Screening Clc1cccc(N2CCN(c3ncnc4c3nc3n4CCCC3)CC2)c1 returned FMDV FLuc inactive and FMDV Renilla inconclusive.
For COc1cccc(C(CNCC(O)CN2CCOCC2)c2c[nH]c3ccccc23)c1OC (stereo unspecified) the results were FMDV FLuc inactive and FMDV Renilla inactive[1.06 µM].
For CCc1nn2c(=O)cc(CNc3ccc4c(c3)OCCCO4)nc2s1 the results were FMDV FLuc 4.5µM and FMDV Renilla inactive.
Screening CCOc1ccc(Cn2cnc3c2c(=O)n(C)c(=O)n3C)cc1OCC returned FMDV FLuc 13µM and FMDV Renilla 11µM.
Fc1cccc(-c2nc(COc3ccccc3F)co2)c1 was read as FMDV FLuc inactive and FMDV Renilla inactive.
For CSc1ccc(CN(C)C(=O)CSc2nnc(COc3ccc(Cl)cc3)n2C)cc1 the results were FMDV FLuc 10µM and FMDV Renilla 3.98µM.
`COc1ccc(C)cc1NC(=O)CSc1nnc(CN2CCCCC2)n1-c1ccc(F)cc1` gave FMDV FLuc inactive and FMDV Renilla inactive.
Screening CCN1/C(=C/C=C/c2sc3ccccc3[n+]2CC)Sc2ccccc21 returned FMDV FLuc 3.2µM and FMDV Renilla inconclusive.
CCN(Cc1ccc(OC)c(OC)c1)C(=O)c1oc2ccc(Cl)cc2c1C was read as FMDV FLuc inactive and FMDV Renilla inactive.
`COc1ccc(-c2nc(CSCC(=O)NCc3cccnc3)c(C)o2)cc1` gave FMDV FLuc 14µM and FMDV Renilla inactive.
Screening Cc1cccc(C)c1-n1nnnc1SCn1nnc2ccccc2c1=O returned FMDV FLuc 20µM and FMDV Renilla 18µM.

Screens from PubChem BioAssay.
